# Bioassay records (PubChem BioAssay)
# The list is not random: actives were taken first. Their share in the collection is about 12%.
# BAZ2B block: qHTS Assay for Inhibitors of BAZ2B; Bromodomain adjacent to zinc finger domain protein 2B (Homo sapiens), Q9UIF8; AlphaScreen BAZ2B-H3K14Ac peptide displacement; Potency, µM (titrated, usually from 114 µM), actives largely listed as inhibitors; actives 4.4% (n = 360,000); AID 504333, 2011; also: nearly all actives have a fitted effect of over 60% in size
#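 BAZ2B (50 nM) with biotin-H3(5-23)K14Ac peptide (50 nM) in PBS pH 7.4, 0.01% Tween-20, preformed 30 min, then compound 30 min at room temperature; top concentration 110uM. AlphaScreen streptavidin donor/nickel chelate acceptor beads (10 ug/mL final), 20 min dark, signal read.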
# JMJD2A Tudor: qHTS Assay for Inhibitors of JMJD2A-Tudor Domain. actives 4.4% (n = 390,000). AlphaScreen JMJD2A-Tudor / H3K4me3 peptide binding. Potency, µM (series often up to 114 µM), usual class: inhibitors. Lysine-specific demethylase 4A (Homo sapiens), O75164; also: nearly all actives have a fitted effect of over 50% in size
# PLK1 PBD block: qHTS for Inhibitors of PLK1-PDB (polo-like kinase 1 - polo-box domain): Primary Screen. Serine/threonine-protein kinase PLK1 (Homo sapiens), P53350. Plk1 PBD binding of FITC phosphopeptide, fluorescence polarization. Potency, µM, actives largely listed as inhibitors. actives 2.8% (n = 360,000); also: series mostly up to about 57 µM; nearly all actives have a fitted effect of over 65% in size
# Target sequence (P53350 whole entry, looked up, the tested form may be a part): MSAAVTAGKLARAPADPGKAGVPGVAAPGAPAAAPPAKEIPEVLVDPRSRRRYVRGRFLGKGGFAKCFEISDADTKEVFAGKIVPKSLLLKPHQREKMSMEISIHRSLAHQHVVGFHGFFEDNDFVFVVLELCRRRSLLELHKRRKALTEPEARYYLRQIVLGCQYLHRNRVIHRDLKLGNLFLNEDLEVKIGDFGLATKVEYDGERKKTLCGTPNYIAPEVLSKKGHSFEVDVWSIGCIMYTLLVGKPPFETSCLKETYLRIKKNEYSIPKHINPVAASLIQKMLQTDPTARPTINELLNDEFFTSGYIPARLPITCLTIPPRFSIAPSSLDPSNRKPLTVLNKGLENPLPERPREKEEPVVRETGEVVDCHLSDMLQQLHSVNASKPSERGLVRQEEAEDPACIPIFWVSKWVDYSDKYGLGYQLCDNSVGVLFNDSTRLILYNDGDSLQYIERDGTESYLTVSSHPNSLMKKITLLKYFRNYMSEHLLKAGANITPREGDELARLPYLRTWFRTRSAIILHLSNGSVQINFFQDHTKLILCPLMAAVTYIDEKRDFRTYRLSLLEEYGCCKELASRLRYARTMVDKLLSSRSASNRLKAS
# HP1b chromo inh: HTS for Inhibitors of HP1-beta Chromodomain Interactions with Methylated Histone Tails; Potency, µM (titrated, usually from 114 µM), most hits filed as inhibitors; AID 540317, 2011; AlphaScreen HP1-beta / biotin-H3K9me3 peptide binding; Chromobox protein homolog 1 (Homo sapiens), P83916; actives 0.56% (n = 390,000); also: nearly all actives have a fitted effect of over 70% in size
#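 Compound inhibition of the preformed complex between 50 nM HP1-beta and 50 nM biotinylated H3K9me3 peptide was read by AlphaScreen. Buffer was PBS pH 7.4 with 0.01% Tween-20. Incubations ran 30 min at room temperature, with 10 ug/mL donor/acceptor beads.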
# G9a inh: qHTS Assay for Inhibitors of Histone Lysine Methyltransferase G9a. actives 8.8% (n = 350,000). Potency, µM (top dose mostly 102 µM), actives largely listed as inhibitors. G9a H3K9 monomethylation, AlphaScreen, 2 h. AID 504332, 2011; also: nearly all actives have a fitted effect of over 75% in size
#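 Readings reflect AlphaScreen signal from monomethyl-H3K9 antibody detection. HMT at 20 nM; substrate b-H3K9 500 nM; cofactor SAM 20 uM; 2 h RT reaction; compounds tested as titrations in qHTS with 15 min preincubation.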
# PI5P4K alpha inh: qHTS for Inhibitors of phosphatidylinositol 5-phosphate 4-kinase (PI5P4K). max response, %. AID 652105, 2013. actives 1.2% (n = 330,000). PI5P4Kalpha enzyme, ADP-Glo luminescence, 60 min; stronger effect = lower value; active = max response of -50% or lower; inconclusive = between -30% and -50%; inactive = -30% or higher; also: value at the top dose of about 77 µM
#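 qHTS, 1536-well: enzyme/substrate mix, compound by pin tool, 5 microM ATP final; RT 60 min; ADP-Glo reagents 1 (45 min) then 2 (30 min); luminescence.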
# Numbers stand for hits; i = inactive; ? = inconclusive; nt = no result given; [ ] = another dose, or the depositor's remark. Unless noted, calls follow the shape of the dose curve; as a rule, active = well fitted curve in the direction sought with a large enough effect; inconclusive = small, poorly fitted or top-dose-only effect, or another doubt; inactive = no such curve, though single readings can be large; an effect the other way counts as inactive or inconclusive.
SMILES,BAZ2B block,JMJD2A Tudor,PLK1 PBD block,HP1b chromo inh,G9a inh,PI5P4K alpha inh
COc1ccc(CN=C(C#N)C2=C(O)c3ccccc3C2=O)cc1,i,?,i,i,35µM,i
COc1cc(/C=C/C(=O)c2ccc3c(c2)OCO3)cc(Cl)c1O,?,?,i,?,45µM,i
N#CCCn1cc(C=O)c(-c2cccs2)n1,i,?,26.7µM,i,i,?
COCCCn1c(=N)c(C(N)=S)cc2c(=O)n3cccc(C)c3nc21,nt,i,i,i,nt,i
Cc1ccc(Oc2ccc(/C=N/O)cn2)cc1,?,i[11.4 µM],3.4µM,i,i,?
COc1ccc(C(=O)Nc2ccc(-c3n[nH]c(=S)o3)cc2)cc1OC,?,?,12µM,i,1.6µM,-53
CCN(CC)S(=O)(=O)c1cccc(-c2nnc(SC(C)C(=O)NCCC3=CCCCC3)o2)c1 (stereo not drawn),i,i,i,i,i[12.7 µM],nt
COCC(=O)N1CCC[C@@]2(CCN(C(=O)Nc3cccc(C#N)c3)C2)C1,nt,nt,nt,nt,i[12.7 µM],nt
O=C(N/N=C/c1ccc(Br)s1)c1cccnc1,i,i,i,i,i,i
O=[N+]([O-])c1cccc(-c2ccc(CN3CCN(c4ccccc4)CC3)o2)c1,45µM,35µM,i,?,40µM,i
CCOC(=O)/C(CCC[N+](C)(CC)CC)=N\O,i,?,?,?,11µM,i
Cc1ccccc1Cn1ccc(NC(=O)c2nn3cccnc3c2Cl)n1,i,i,i,i,i,i
O=C(c1cccnc1Cl)N1CCOCC1,nt,?,18.9µM,i,i,?
Cc1oc(-c2ccccc2)cc1C(=O)Nc1cccc(/C=C/C(=O)O)c1,45µM,?,21µM,?,i,i
COc1cccc(CNC2CCCc3ccccc32)c1OC (stereo not drawn),?,79µM,i,?,40µM,i
COC(=O)C[C@H]1C=C[C@H](NC(=O)C2CCOCC2)[C@@H](CO)O1,nt,nt,i,nt,nt,i
Cc1ccccc1CCNC(=O)C1CCC(=O)N(CCc2cccc(F)c2)C1 (stereo not drawn),i,?,30µM,i,i[12.7 µM],i
CC1CN(c2c3c(nc4ncnn24)CCCC3)CC(C)O1 (stereo not drawn),i,i,i,i,3.2µM,i
COc1ccc(NC(=O)CN2C(=O)S/C(=C/c3cccn3-c3ccc(C(=O)O)cc3)C2=O)cc1,18µM,nt,nt,nt,22µM,nt
COc1ccc(-c2csc(Nc3ccc(S(=O)(=O)Nc4cc(C)on4)cc3)n2)cc1C,50.1µM,?,?,i,39.8µM,i
Cc1ccc(O)c(/C=N/NC(=O)Cc2ccc(Cl)cc2)c1,i,i,i,i,i,i
Cc1ccc(C(=O)O)cc1N=Cc1cc(Br)cc(Br)c1O,i,?,?,i,?,-56
Cc1c(C)c2c(OCC(=O)NCc3ccccn3)cc3c(c2oc1=O)CCC(C)(C)O3,i,i,i,i,i,i
CCCc1nn2c(=O)cc(COC(=O)c3cccc(NC(=O)c4cccs4)c3)nc2s1,i,i,nt,i,i,nt
O=C(CSc1nnc(CNC(=O)c2c(F)cccc2Cl)o1)Nc1ccccc1F,i,i,nt,i,i,nt
SMILES,BAZ2B block,JMJD2A Tudor,PLK1 PBD block,HP1b chromo inh,G9a inh,PI5P4K alpha inh
COC(=O)C(C)Sc1ccc2nnc(-c3ccccc3)n2n1 (stereo not drawn),nt,i,i,i,?,i
COc1cccc(Nc2ncnc3sccc23)c1,i,i,i,i,i,i
CSc1ccc(COC(=O)c2cc([N+](=O)[O-])ccc2N2CCOCC2)cc1,i,?,i,?,45µM,i
c1cncc(CSc2ccc(-c3cccnc3)nn2)c1,i,i,i,i,i,i
CCC(=O)c1c[nH]c(C(=O)NCc2ccccc2OC)c1,79µM,i,i,i,i,i
COC(=O)c1c(NC(=O)CSc2nc(-c3ccco3)cc(C(F)(F)F)n2)sc2c1CCCC2,i,i,?,i,?,nt
CC(=O)C1C(=O)c2c(cccc2[N+](=O)[O-])C1=Nc1ccc(S(N)(=O)=O)cc1 (stereo not drawn),?,?,?,i,39.8µM,?
Cc1c(C)n(Cc2ccccc2)c2ccc(C(=O)N3CCN(c4ccccc4)CC3)cc12,?,14µM,nt,?,?,nt
COc1ccc(C)cc1N(C(=O)c1ccc(C#N)cc1)C1=NC(C)(C)CS1,i,i,i,i,28µM,i
COc1ccccc1N1CC(C(=O)Nc2ccccc2N2CCCC2)CC1=O (stereo not drawn),i,i,i,i,i,i
O=C(Nc1c(-c2ccc(Cl)cc2)[nH][nH]c1=O)c1ccc(Br)cc1,nt,nt,i,nt,nt,i
COc1ccc(-n2nc(C(=O)N3CCN(c4ccccc4OC)CC3)c3c4ccccc4n(C)c3c2=O)cc1Cl,nt,i,nt,i,i,nt
CC(C)(C)C1CCC(=NNC(=S)Nc2cccnc2)CC1 (stereo not drawn),?,?,i,i,10µM,i
Cc1nn(CCOc2ccccc2Cl)c(C)c1[N+](=O)[O-],i,i,i,i,50.1µM,i
O=C(Nc1ccccc1F)c1csc(COCCO)n1,nt,nt,i,nt,nt,i
O=C(NCCCN1CCN(c2cccc(Cl)c2)CC1)c1ccc2nc(Cc3ccccc3)oc2c1,?,?,nt,i,?,nt
Cc1ccc(NC(=O)/C(C#N)=C/c2ccccc2Cl)cc1C,?,i,nt,i,i,nt
Cc1cc(C)nc(OC(C(=O)O)C(OCCC(C)C)(c2ccccc2)c2ccccc2)n1 (stereo not drawn),i,i,i,i,i,i
CCOc1ccccc1NC(=O)c1nc[nH]c1C(=O)Nc1ccccc1OCC,56.2µM,i,i,i,12.6µM,nt
COc1ccc(Cl)cc1Nc1nc(-c2sc(NC(=O)c3ccccc3)nc2C)cs1,56.2µM,nt,nt,nt,35.5µM,nt
CC1=C(c2ccc(C)c(C)c2)S(=O)(=O)N(Cc2ccc(C(=O)NCc3cccc(C)c3)cc2)C1=O,i,i,nt,i,i,nt
C=CCc1cc(Cl)ccc1OCCOCCN(C)C,50.1µM,3.55µM,i,?,7.94µM,i
CCOc1ccc(NC(=O)c2oc3ccccc3c2NC(=O)Cc2cccc(C)c2)cc1,i,i,nt,i,i,nt
CCOc1ccc(S(=O)(=O)N2CCCCC2)cc1NC(=O)C1CSC2(C)CCC(=O)N12 (stereo not drawn),i,i,i,i,40µM,i
